Measured values published in PubChem BioAssay AID1259240 (Keith Lab, Institute of Cancer Science, University of …, 2017).
Active and inactive are the calls of the source. Cut-off read from the data, not from the text of the source: active = fold change mostly below about -2 (no sharp cut-off); inactive = mostly above about -1.8.

Assay: TERT promoter activity modulators, primary screen, cell-based, luciferase reporter, human (AID 1259240)
Settings: A2780 TERT promoter luciferase reporter, 16 h; at 20 µM, fold versus average of vehicle-only wells

| Structure (SMILES) | fold change | outcome |
| --- | --- | --- |
| O=C(Cn1ncc2c3ccccc3n(Cc3ccccc3)c2c1=O)N1CCCC1 | -1.21 (inactive) |  |
| CCOC(=O)C(Sc1nnc(-c2c[nH]c3ccccc23)n1C)C(=O)OCC |  | inactive |
| COc1ccc(S(=O)(=O)n2cnc3ccccc32)c(C)c1 | -1.08 (inactive) |  |
| CC(=O)Oc1ccccc1-c1nc2s/c(=C\c3cccc(Br)c3)c(=O)n2n1 | 1.36 (inactive) |  |
| CCC(CC)COC(=O)C1=C(C)NC(=O)CC1c1ccccc1C (centres undefined) | 1.08 (inactive) |  |
| CC(C)OCCCNC(=O)c1ccc(NC2=NC3CS(=O)(=O)CC3S2)cc1 (centres undefined) | 1.22 (inactive) |  |
| CCN(CC)C(=O)c1sc(N2C(=O)Nc3ccccc3N2O)c(C(=O)OC)c1C | 1.14 (inactive) |  |
| CCOC(=O)c1oc2ccc(S(=O)(=O)n3nc(-c4ccc(OC)cc4OC)cc3N)cc2c1C | -1.57 (inactive) |  |
| O=C(NCCc1c[nH]c2ccccc12)C1CCN(c2ccc(N3CCOCC3)nn2)CC1 | -1.29 (inactive) |  |
| O=c1/c(=C/c2cn(-c3ccccc3)nc2-c2ccccc2)sc2nc(-c3ccco3)nn12 | 1.18 (inactive) |  |
| CCCCCn1c(=O)[nH]c2c(c1=O)CCC2 | -1.18 (inactive) |  |
| CC(C)CCNC(=O)Cn1c(=O)oc2cc(S(=O)(=O)N3CCc4ccccc43)ccc21 | 1.17 (inactive) |  |
| O=C(Cn1ncc2c3ccccc3n(Cc3ccc(Cl)cc3)c2c1=O)NC1CC1 | -1.11 (inactive) |  |
| CCOc1cc(C2NC(=O)c3n[nH]c(C)c32)ccc1O (centres undefined) | 1.27 (inactive) |  |
| Cc1sc2nc3ccc(N4CCCC4)nn3c(=O)c2c1C | -1.02 (inactive) |  |
| O=C(Cc1ccc(NC2=NC3CS(=O)(=O)CC3S2)cc1)N1CCN(c2ncccn2)CC1 (centres undefined) | 1.14 (inactive) |  |
| O=C(Nc1ccc(S(=O)(=O)N2CCCC2)cc1)C1c2ccccc2Oc2ccccc21 | -1.83 (inactive) |  |
| c1ccc(CN2CCN(c3nnc(Cc4cccnc4)c4ccccc34)CC2)cc1 | 1.04 (inactive) |  |
| Cc1cc(C)cc(N2CN=c3s/c(=C4\C(=O)Nc5ccccc54)c(=O)n3C2)c1 | -1.15 (inactive) |  |
| Cc1cc(NC(=O)CSc2ncnc3ccccc23)no1 | 1.35 (inactive) |  |

| Structure (SMILES) | fold change | outcome |
| --- | --- | --- |
| CCN(CC)C(=O)C1=C(C)Nc2nc3ccccc3n2C1c1ccncc1 (centres undefined) | -1.02 (inactive) |  |
| COc1ccc2cc3c(N)nn(C(=O)CSc4ccncc4)c3nc2c1 | -1.05 (inactive) |  |
| CC(C)n1cnc2cc(NCc3ccncc3)ccc21 | -2.71 (active) |  |
| Cn1c(=O)oc2cc(S(=O)(=O)N3CCC(C(=O)Nc4nccs4)CC3)ccc21 | 1.31 (inactive) |  |
| COc1cc2c(=O)c(S(=O)(=O)c3ccccc3)cn(Cc3ccccc3Cl)c2cc1OC | -1.09 (inactive) |  |
| O=C(Nc1ccc2snnc2c1)Nc1ccccc1Cl | -1.86 (inactive) |  |
| COc1ccc(C2c3c(n[nH]c3C)C(=O)N2c2ccc(Br)cc2)c(OC)c1 (centres undefined) | -1.34 (inactive) |  |
| Cc1ccc(-c2cc(C(F)F)n3ncc(C(=O)N4CCC(C)CC4)c3n2)cc1 | 1.16 (inactive) |  |
| Cc1nc(SCC(=O)Nc2cc(C)on2)c2c(=O)n(C)c(=O)n(C)c2n1 | -1.1 (inactive) |  |
| COc1ccc(S(=O)(=O)NC(C)(C)CO)cc1-c1nnc2c3ccccc3c(C)nn12 | -1.26 (inactive) |  |
| O=C(CCSCCc1ccccn1)Nc1nccs1 | 1.07 (inactive) |  |
| CCOC(=O)N1CCC(Nc2c(N3CCCCC3C)c(=O)c2=O)CC1 (centres undefined) | 1.02 (inactive) |  |
| Cc1ccc(NC(=O)CSc2nc3c(c(=O)[nH]2)CCC3)cc1F |  | inactive |
| COc1cc(/C=C2\SC(N3CCN(CCO)CC3)=NC2=O)ccc1O | 1.07 (inactive) |  |
| CC1CCCC(NC(=O)CN(C)S(=O)(=O)c2ccc3c(c2)CCC(=O)N3)C1C (centres undefined) | -1.68 (inactive) |  |
| Cc1ccc(NC(=O)CC2Sc3ccc(C(F)(F)F)cc3NC2=O)cc1C (centres undefined) | -1.24 (inactive) |  |
| COC(=O)c1cccnc1-n1c(=O)c2cccnc2n(Cc2ccc(C#N)cc2)c1=O | -1.61 (inactive) |  |
| Cc1cc2c(cc1C)NC(c1nc3ccccc3[nH]1)C1=C(CC(C)(C)CC1=O)N2 (centres undefined) | -1.29 (inactive) |  |
| CN1C(=O)C2ON(c3ccc(Cl)cc3)C(c3cccs3)C2C1=O (centres undefined) | -1.37 (inactive) |  |
